Assay results from PubChem BioAssay AID686978 (National Center for Advancing Translational Sciences (NCATS), 2013).
Several values for one entry are separate records, joined by “and”; a condition that tells them apart may be missing. Equal values may be shown once. The whole screen tested about 420,000 compounds, of which about 64,000 (15%) were called active. Roughly 27% stayed inconclusive and do not appear here. Calls follow the shape of the dose curve; as a rule, active = well fitted inhibition curve with a large enough effect; inconclusive = small, poorly fitted or top-dose-only effect; inactive = flat fitted curve, though single readings scatter. Not all results are given here.

experiment: qHTS for Inhibitors of human tyrosyl-DNA phosphodiesterase 1 (TDP1): qHTS in cells in absence of CPT; details: DT40 Tdp1-/- hTDP1 cells, no CPT, ATP luminescence, 48 h; activity change, negative = growth inhibition: at 46.2 µM (top of the series); also: nearly all actives have a fitted effect of over 55% in size
How it was run: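 Chicken DT40 Tdp1-/- cells complemented with human TDP1, screened without camptothecin (DMSO vehicle only), 400 cells/well. Compounds pin-transferred, cells incubated at 37 °C for at least 48 hr. Growth read as ATP-dependent luminescence (CellTiter-Glo, 30 min at RT).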
% is scaled to controls: 0 for no effect and ±100 for the full control effect; potency is read from the fitted curve at half-maximal effect.

| Compound | activity change, negative = growth inhibition | Potency |
| --- | --- | --- |
| O=C(/C=C/c1ccc([N+](=O)[O-])o1)NNC(=O)c1ccc(F)cc1 | – | 1.84 µM (active) |
| COc1ccc(Nc2ncc(C(=O)N3CCN(c4ccccc4OC)CC3)c3ccccc23)cc1 | – | 25.9 µM (active) and 5.8 µM (active) |
| Cc1ccc(OCC(=O)Nc2cccc3c2CCCC3)cc1C | -27% (inactive) | – |
| CCOc1ccccc1NC(=S)C(=C([O-])c1ccc2c(c1)OCCO2)[n+]1ccc(CC)cc1 | – | 18.4 µM (active) |
| C[C@H](CO)N1C[C@H](C)[C@@H](CN(C)C(=O)C2CCCCC2)OCc2cnnn2CCCC1=O | -21.8% (inactive) | – |
| COc1cc(N=Cc2c(O)c3ccccc3oc2=O)c(OC)cc1Cl | -26.2% (inactive) | – |
| Fc1ccc(CNCc2ccc(Br)cc2)cc1 | -29.2% (inactive) | – |
| O=C(CN1C(=O)NC2(CCCCCC2)C1=O)Nc1ccc([N+](=O)[O-])cc1 | – | 18.4 µM (active) |
| Cc1nc(CN2CCN(C(=O)CCc3nnc(Cc4c[nH]c5ccccc45)o3)CC2)cs1 | -10.5% (inactive) | – |
| C/C(CC(=O)Nc1ccc(N(C)C)cc1)=N\NC(=O)c1ccccc1F | 6.54% (inactive) | – |
| O=C(Nc1ccc2c(c1)OCCO2)c1ccoc1 | -33.9% (inactive) | – |
| Cn1c2ccccc2c2c(C(=O)N3CCN(c4ccc(F)cc4)CC3)cn(C3CCCC3)c(=O)c21 | – | 23.1 µM (active) |
| CCCS(=O)(=O)Nc1cccc(-c2cn3ccsc3n2)c1 | – | 25.9 µM (active) |
| Cc1ccc(F)c(S(=O)(=O)NC(=O)C2(C)CCN2C(=O)c2ccco2)c1 (stereo not given) | -13.3% (inactive) | – |
| CCc1nnc(NC(=O)CSc2nc(SC)ns2)s1 | -24.6% (inactive) | – |
| COc1ccc(-c2onc(C)c2C)cc1S(=O)(=O)NCc1cccs1 | – | 18.4 µM (active) |
| CCCn1nc(C(=O)OCc2nc(N)nc(Nc3ccccc3C)n2)c2ccccc2c1=O | -16% (inactive) | – |
| COc1ccc(CC(=O)Nc2nnc3n2CCS3)cc1OC | -29.4% (inactive) | – |
| CCOC(=O)N1CCN(C(=O)CNC(=O)Cc2ccc(Cl)cc2)CC1 | -16.7% (inactive) | – |
| COc1ccc(CCNC(=O)c2ccc(CS(=O)(=O)c3ccc(Br)cc3)o2)cc1OC | – | 14.6 µM (active) |
| CCOc1ccc(CCNC(=O)COC(=O)C2CCN(S(=O)(=O)c3ccccc3)CC2)cc1OCC | -10.6% (inactive) | – |
| Cc1ccc([C@H]2N[C@]3(CCCN(CC4CCCCC4)C3=O)[C@H]3C(=O)N(Cc4ccccc4)C(=O)[C@@H]23)cc1 | – | 23.1 µM (active) |

| Compound | activity change, negative = growth inhibition | Potency |
| --- | --- | --- |
| C=CCC1=C/C(=C\c2c(N)n3nc(CC(=O)N4CCOCC4)sc3nc2=O)C=C(OC)C1=O | 15.1% (inactive) | – |
| O=C(COC(=O)Cn1cnc2ccccc2c1=O)NCc1ccccc1Cl | 2.41% (inactive) | – |
| O=C(CN1C2CCC1CC(NC(=O)C1CC1)C2)NCc1ccccc1 (stereo not given) | 1.04% (inactive) | – |
| CCOC(=O)c1sc2nc(CSCC(=O)OCc3ccc(C(=O)OC)o3)[nH]c(=O)c2c1C | -10.1% (inactive) | – |
| COc1ccc(C(C)=O)cc1COC(=O)Cn1cnc2ccccc2c1=O | -0.295% (inactive) | – |
| O=C(Cc1ccccc1)NNC(=O)C1CCN(c2ncccn2)CC1 | -26.3% (inactive) | – |
| COC(=O)[C@@H](Cc1ccccc1)NC(=O)NCCc1ccccc1 | -19.1% (inactive) | – |
| COC(=O)c1cc(Oc2ccc(S(=O)(=O)N3CCOCC3)cc2[N+](=O)[O-])cc(C(=O)OC)c1 | -27.7% (inactive) | – |
| O=C(COC(=O)CNC(=O)c1ccco1)Nc1ccc(F)cc1 | 3.34% (inactive) | – |
| COc1cc(CNCc2cccs2)cc(Br)c1OC | -18.6% (inactive) | – |
| COc1ccc(COC(=O)N/N=C(\C)CC(=O)Nc2ccc(Cl)cc2)cc1 | -6.88% (inactive) | – |
| CCOC(=O)N1CCN(S(=O)(=O)c2ccc(-n3cnnn3)cc2)CC1 | -12.2% (inactive) | – |
| CC(=O)Oc1ccccc1C1=NN(C(C)=O)C(c2ccccc2)C1 (stereo not given) | -27.3% (inactive) | – |
| O=C(NCCCN1CCOCC1)c1ccc(N2CCCC2)c([N+](=O)[O-])c1 | -9.74% (inactive) | – |
| CCOC(CNC(=O)C1CCN(S(=O)(=O)c2ccc3nc4c(c(C(=O)O)c3c2)CC(C)CC4)CC1)OCC (stereo not given) | 20.5% (inactive) | – |
| CCNC(=O)CSc1nc(-c2ccccc2)cs1 | 3.72% (inactive) | – |
| O=C(NCc1cccs1)c1ccc(CS(=O)Cc2ccccc2Cl)o1 (stereo not given) | -3.62% (inactive) | – |
| COCOc1cc(O)c(C(=O)/C=C/c2ccc(OCOC)c(OCOC)c2)c(OCOC)c1 | – | 23.1 µM (active) |
| Cc1ccc2nsnc2c1S(=O)(=O)N1CCCC1C(=O)O (stereo not given) | -2.15% (inactive) | – |
| CCOC(=O)C1CCN(Cc2ccc(-c3ccccc3)cc2)CC1 | 3.59% (inactive) | – |
| CCOC(=O)c1c(S(=O)(=O)N2CCC(C(=O)NCc3ccccc3OC)CC2)c(C)n(C)c1C | -5.74% (inactive) | – |
| CCOC(=O)N1CCN(C(=O)c2nn(-c3ccc(C)cc3)c(=O)c3c2c2ccccc2n3C)CC1 | – | 18.4 µM (active) |

| Compound | activity change, negative = growth inhibition | Potency |
| --- | --- | --- |
| CCOc1cc(NC(=S)NCc2ccco2)c(OCC)cc1NC(=O)c1ccco1 | -26.8% (inactive) | – |
| CC(=O)Nn1cc2c(=O)n(C)c(=O)n(C)c2c1 | -1.04% (inactive) | – |
| COc1ccccc1OCc1nnc(SCC(N)=O)n1-c1ccccc1 | -2.24% (inactive) | – |
| Clc1ccc(CSc2nnc([C@@H]3CCCN3)o2)cc1 | -17% (inactive) | – |
| Cc1cccc(N(C)C(=O)CS(=O)(=O)c2cccc3nsnc23)c1 | -12.2% (inactive) | – |
| CN(C)CCCNC(=S)N1CCC(c2nc3ccccc3[nH]2)CC1 | 10.9% (inactive) | – |
| Cc1ccc(C)c(S(=O)(=O)N(C)c2ccc(OC(=O)C3CCN(C(=O)c4ccc(F)cc4)CC3)cc2)c1 | -22.1% (inactive) | – |
| CC(=O)c1ccc(NC(=O)CSc2nnc(NC(=O)Nc3ccccc3)s2)cc1 | -28.6% (inactive) | – |
| COC(=O)Cc1ccc(N(Cc2ccccc2F)S(=O)(=O)c2ccc(Br)cc2)cc1 | – | 20.6 µM (active) |
| CSc1ccc(S(=O)(=O)NCc2ccc(Cl)cc2)cc1 | -14.2% (inactive) | – |
| Cc1ccccc1CNC(=O)C1CCCN(S(=O)(=O)N(C)c2ccc(F)cc2)C1 (stereo not given) | – | 18.4 µM (active) |
| NC(=O)COC(=O)c1cc(S(=O)(=O)N2CCN(c3ccccc3)CC2)ccc1Cl | -2.99% (inactive) | – |
| Cc1cnc(NC(=O)Cn2cnc3c2c(=O)n(C)c(=O)n3C)s1 | -7.75% (inactive) | – |
| O=C(O)c1cc(Cl)c(Cl)cc1C(=O)Nc1cccc2ncccc12 | -3.56% (inactive) | – |
| COCCNC(=O)CN1C(=O)CSc2ncccc21 | 0.779% (inactive) | – |
| CCCCOc1ccc(C(=O)NCc2ccncc2)cc1 | -49% (inactive) | – |
| CCOC(=O)C1CCN(C(c2cc3cc(C)cc(C)c3[nH]c2=O)c2nnnn2C2CCCCC2)CC1 (stereo not given) | -8.63% (inactive) | – |
| CN(C(=O)c1ccccc1)c1nccnc1C#N | -11.8% (inactive) | – |
| Cc1c(S(=O)(=O)NC(C)c2ccccc2)c(=O)n(C)c(=O)n1C (stereo not given) | -1.62% (inactive) | – |
| Cc1cccc(OC(=O)c2sc3ncn(C)c(=O)c3c2C)c1 | -8.1% (inactive) | – |
| C=CC(=O)Nc1ccc(Nc2ccnc(Nc3ccc(N4CCN(C)CC4)cc3)n2)cc1 | -92.1% (inactive) | – |
| COc1ccc(Cn2c(=O)c3oc4ccccc4c3n(CC(=O)Nc3ccc(F)cc3F)c2=O)cc1 | -15.4% (inactive) | – |

| Compound | activity change, negative = growth inhibition | Potency |
| --- | --- | --- |
| C/C(=N\Nc1ccc([N+](=O)[O-])cc1)c1ccc(-n2nncc2C(C)(C)C)cc1 | -23.8% (inactive) | – |
| Cc1ccc(C(C(=O)NCC2CCCO2)N(C(=O)c2snc(C(N)=O)c2N)c2ccc(C(C)C)cc2)o1 (stereo not given) | – | 18.4 µM (active) |
| COc1ccccc1C(=O)COC(=O)CSCC(=O)Nc1cc(C)on1 | 1.01% (inactive) | – |
| CC(C)c1nc(SCC(=O)Nc2cccc(C(=O)O)c2)c2c3c(sc2n1)CCCC3 | -3.16% (inactive) | – |
| Nc1c(C(=O)O)cnn1-c1ccccc1 | -27.1% (inactive) | – |
| COC(=O)c1ccc(S(=O)(=O)c2ccc(C(=O)OC)s2)s1 | 0.0322% (inactive) | – |
| Cc1c(C(=O)NCc2ccccc2)cnn1-c1ccccc1 | -3.89% (inactive) | – |
| COc1nc(NC2CCCCC2)nc(N2CCCCCC2)n1 | – | 12.6 µM (active) |
| O=S(=O)(c1ccccc1)c1nc(Cc2ccccc2)oc1N1CCOCC1 | -22.2% (inactive) | – |
| C=CCn1c(=NC(=O)c2ccc(S(=O)(=O)N3CCCC3)cc2)sc2cc(NC(C)=O)ccc21 | -26.4% (inactive) | – |
| O=C(COc1ccc(Cl)cc1)NCCC1=CCCCC1 | -14.8% (inactive) | – |
| Cc1ccc(-c2nn(-c3ccc(F)cc3)cc2C(=O)NCC(c2cccs2)N2CCOCC2)cc1 (stereo not given) | – | 14.6 µM (active) |
| CCN(CC)CCOc1ccc2c(c1)C(=NNC(=O)c1ccccn1)c1cc(OCCN(CC)CC)ccc1-2 | – | 3.26 µM (active) |
| Cc1cc(C)n2c(NCc3ccccc3)c(CC(C)C)nc2n1 | – | 23.1 µM (active) |
| CCOc1cc(NC(=O)CCl)c(OCC)cc1NC(C)=O | – | 16.4 µM (active) |
| CC(NC(=O)Nc1cccc([N+](=O)[O-])c1)c1ccc2c(c1)OCO2 (stereo not given) | -18.9% (inactive) | – |
| O=C(CNS(=O)(=O)c1ccc(Br)s1)N1CCN(C(=O)c2ccco2)CC1 | -15.3% (inactive) | – |
| CCn1c(=O)cc(SCC(=O)NCc2ccc3c(c2)OCO3)c2ccccc21 | -1.5% (inactive) | – |
| Oc1ccccc1/C=N/n1c(-c2cccs2)n[nH]c1=S | -9.3% (inactive) | – |
| COc1cccc(NC(=O)c2ccc(S(=O)(=O)N(C)C)cc2)c1 | 2.12% (inactive) | – |
| CCC(CO)Oc1cc(NC(=O)c2cccc(F)c2)c2ncn(C(C)C)c2c1 (stereo not given) | -28.2% (inactive) | – |
| O=C(CSc1ccsc1[N+](=O)[O-])N1CCCCC1 | -9.26% (inactive) | – |

| Compound | activity change, negative = growth inhibition | Potency |
| --- | --- | --- |
| Cc1c(CC(=O)NCCCCCC(=O)O)c(=O)oc2cc3occ(-c4ccccc4)c3cc12 | -18.2% (inactive) | – |
| Cc1cccnc1NC(=O)c1cccc(S(=O)(=O)N2CCN(c3ccc(F)cc3)CC2)c1 | – | 16.4 µM (active) |
| COc1cc(C(=O)N[C@@H](C)C(=O)NCc2ccco2)cc(OC)c1OC | -2.61% (inactive) | – |
| Cn1cccc1C(C#N)c1ccccc1C#N (stereo not given) | -0.548% (inactive) | – |
| CCCCN(CC)CCCNC(=O)CS(=O)(=O)Cc1nc(-c2cccc(OC)c2)oc1C | 3.46% (inactive) | – |
| C/C(=N\NC(=O)C1(C)CC1(Br)Br)c1ccc(C)cc1C (stereo not given) | -28.5% (inactive) | – |
| COC(=O)Cn1nc(-c2ccccc2)c2cc(Cl)ccc21 | -29.8% (inactive) | – |
| CN(Cc1cc2cc(F)ccc2[nH]1)Cc1nc(-c2cnccn2)no1 | -4.72% (inactive) | – |
| N#CNC1=NCN(CCc2ccccc2)CN1 | -13.8% (inactive) | – |
| CCCC(=O)Nc1ccc2c(c1)nc(CCNC(=O)c1ccco1)n2C | -9.29% (inactive) | – |
| O=C(Cn1nnc(N2CCCCC2)n1)c1ccc(Cl)c(Cl)c1 | -10.8% (inactive) | – |
| COc1cc(NC(=O)C2=CC(c3ccc(C)cc3)=NS(=O)(=O)N2C)cc(OC)c1OC | -45.5% (inactive) | – |
| COc1cc2c(cc1OC)CC(=O)N(CCCN(C)C[C@H]1Cc3cc(OC)c(OC)cc31)CC2 | -20.3% (inactive) | – |
| Cc1cc(OCC(=O)NCC(O)c2ccccc2)c2c(C)c(C)c(=O)oc2c1 (stereo not given) | -21.4% (inactive) | – |
| CC(C)Cn1cc(-c2cncc3nccn23)cn1 | -11.4% (inactive) | – |
| CC1CCN(C(=O)c2ccc3c(=O)n4c(nc3c2)CCCCC4)CC1 | 1.08% (inactive) | – |
| CCC(=O)NNc1cc(=O)c2c(=O)n(C)c(=O)n(C)c2[nH]1 | -2.61% (inactive) | – |
| COC(=O)c1ccc2nc(-c3ccccc3)c(Cc3ccc(OC)cc3C)n2c1 | – | 23.1 µM (active) |
| Cc1cc(C(=O)N/N=C\C(Br)=C\c2ccccc2)c(C)o1 | – | 16.4 µM (active) |
| COC(=O)c1sc(NC(=O)COC(=O)C2CCC2)c(C(=O)OC)c1C | -5.44% (inactive) | – |
| CCC(C)N(c1ccc(/C=C/c2ccnc3ccccc23)cc1)C(C)CC (stereo not given) | – | 4.47 µM (active) |
| Fc1cccc(/C=N\N=C/c2cccc(F)c2)c1 | -7.48% (inactive) | – |
